PubChem BioAssay (NCATS)
“And” between values parts separate entries of the source, which are not always exact repeats. Equal entries are not always repeated. Inconclusive results are not listed. Where a call stands in place of a potency, no number is given. The source made the active and inactive calls. Calls come from the whole dose curve; as a rule, active = well fitted inhibition curve with a large enough effect; inconclusive = small, poorly fitted or top-dose-only effect; inactive = no such curve, though single readings can be large or run the other way. Where a SMILES comes first, the peptide text is derived from it. Bridges are numbered along the chain shown (N, C = ends). [ ]: non-standard residue; d: D form. The star is where a group is joined. AFC = O=c1cc(C(F)(F)F)c2ccc(N*)cc2o1; X1 = CCC(C)C(N)C1=NC(C(=O)*)CS1; dOrn = NCCC[C@@H](N)C(=O)O
Potency is the fitted concentration of half-maximal effect.

Experiment: Primary qHTS for inhibitors of nuclear receptor binding SET domain protein 2 (NSD2) in an RCH-ACV wild type WT cells (2C) (AID 1645877); note: nearly all actives have a fitted effect of over 70% in size
Conditions: RCH-ACV (leukaemia line) NSD2 WT (2C) viability, CellTiter-Glo, 72 h; series mostly up to 44.9 µM
In the case of O=c1ccn(C2OC(CO)C(O)C2O)c(=O)[nH]1 (stereo not given), the Potency was “inactive”. In the case of COc1cc2c(Nc3ccc(Cl)c(Cl)c3F)ncnc2cc1OCC1C[C@@H]2CN(C)C[C@@H]2C1 (stereo not given in full), the Potency was 2.63 µM (active) and 1.86 µM (active). With CC(C)CC(=O)OC[C@H]1O[C@@](COC(=O)CC(C)C)(O[C@H]2O[C@H](CO)[C@@H](O)[C@H](O)[C@H]2OC(=O)CC(C)C)[C@@H](OC(=O)CC(C)C)[C@@H]1O the Potency was “inactive”. In the case of CC1=CC(=O)OC(C)(CC(C)(O)C(=O)O)C1 (stereo not given), the Potency was “inactive”. For Cc1nnc(C(C)C)n1C1CC2CCC(C1)N2CC[C@H](NC(=O)C1CCC(F)(F)CC1)c1ccccc1 (stereo not given in full), the Potency was “inactive”. For CC(=O)N[C@@H](CC(C)C)C(=O)N[C@@H](CCC(=O)O)C(=O)N[C@@H](CCC(=O)O)C(=O)N[C@@H](CC(=O)O)C(=O)Nc1ccc2c(C(F)(F)F)cc(=O)oc2c1 (Ac-LEED-{AFC}), the Potency was “inactive”. For COCC(=O)N1CCc2cc(-c3csc(NC(=O)c4cc(OC)cc(OC)c4)n3)ccc21, the Potency was “inactive”. In the case of Clc1ccc(CN[C@H]2CCN(c3ncc(Br)cn3)C2)c(Cl)c1, the Potency was “inactive”. With CC(C)(C)NCC(O)COc1cccc2c1CCCC2=O (stereo not given) the Potency was 4.59 µM (active). In the case of CCC(C)C(N)C1=NC(C(=O)N[C@@H](CC(C)C)C(=O)N[C@H](CCC(=O)O)C(=O)N[C@H](C(=O)N[C@H]2CCCCNC(=O)[C@H](CC(N)=O)NC(=O)[C@@H](CC(=O)O)NC(=O)[C@H](Cc3cnc[nH]3)NC(=O)[C@@H](Cc3ccccc3)NC(=O)[C@H]([C@@H](C)CC)NC(=O)[C@@H](CCCN)NC2=O)[C@@H](C)CC)CS1 (stereo not given in full) (X1-L[dE]IK[dOrn]I[dF]H[dD]N; lactam 4-C), the Potency was “inactive”.
